Test results: PubChem BioAssay (Tox21)
Results filed as inconclusive are left out. Entries that show only a call come without a potency. A number with no mark means an inactive call. The source made the active and inactive calls. Unless noted, calls follow the shape of the dose curve; as a rule, active = well fitted cell-killing curve with a large enough effect in the repeat runs; inconclusive = weak or mixed curves, or effect the other way; inactive = no such curve, though single readings can be large or run the other way.

biological target: Peroxisome proliferator-activated receptor gamma (Homo sapiens) (UniProt P37231); assay: qHTS assay to identify small molecule agonists of the peroxisome proliferator-activated receptor gamma (PPARg) signaling pathway (AID 743094; active = well fitted activation curve with a large enough effect in the signal ratio in the repeat runs, not every such curve was filed as active; the % refers to the signal ratio); details: HEK293H PPARg-UAS-bla, beta-lactamase FRET ratio, 17 h; series mostly up to 57 µM; activation: at the top concentration
In short: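 Beta-lactamase FRET fluorescence was the read-out after a 1 h room-temperature substrate step, following 17 h compound treatment at 37C of HEK293H cells expressing a UAS-driven bla reporter responsive to PPARg.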

Peroxisome proliferator-activated receptor gamma (Homo sapiens), sequence (P37231 whole entry, looked up): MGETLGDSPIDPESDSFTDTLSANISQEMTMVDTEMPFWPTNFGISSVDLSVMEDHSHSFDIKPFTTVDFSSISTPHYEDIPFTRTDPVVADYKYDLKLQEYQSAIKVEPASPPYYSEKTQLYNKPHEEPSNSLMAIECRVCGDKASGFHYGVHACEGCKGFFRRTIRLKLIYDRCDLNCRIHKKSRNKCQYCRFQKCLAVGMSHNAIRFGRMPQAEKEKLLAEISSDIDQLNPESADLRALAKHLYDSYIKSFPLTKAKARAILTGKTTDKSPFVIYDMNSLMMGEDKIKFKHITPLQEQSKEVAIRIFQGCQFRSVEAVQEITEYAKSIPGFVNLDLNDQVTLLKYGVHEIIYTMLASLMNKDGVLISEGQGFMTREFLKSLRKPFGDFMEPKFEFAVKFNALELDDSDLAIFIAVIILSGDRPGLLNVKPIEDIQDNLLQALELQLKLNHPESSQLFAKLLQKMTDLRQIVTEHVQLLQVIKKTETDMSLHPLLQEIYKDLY

Row | Structure (SMILES) | Potency
1 | COCN(COC)c1nc(N(COC)COC)nc(N(COC)COC)n1 | inactive
2 | CCCCC(CC)COC(=O)c1ccc(C(=O)OCC(CC)CCCC)cc1 (stereo unspecified) | inactive
3 | OC[C@H]1O[C@@H](Oc2ccc(O)cc2)[C@H](O)[C@@H](O)[C@@H]1O | inactive
4 | CC(C)c1ccc(C(C)C)cc1 | inactive
5 | CC(CN1c2ccccc2Sc2ccccc21)N(C)C (stereo unspecified) | inactive

biological target: Peroxisome proliferator-activated receptor gamma (Homo sapiens) (UniProt P37231); assay: qHTS assay to identify small molecule antagonists of the peroxisome proliferator-activated receptor gamma (PPARg) signaling pathway (AID 743191; calls by dose curve; also: nearly all actives have a fitted effect of over 30% in size); details: HEK293H PPARg-UAS-bla, beta-lactamase ratio, antagonist, 17 h; series mostly up to 62.6 µM; ratio activity, negative = inhibition: at the top concentration
In short: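 Beta-lactamase reporter under UAS control in HEK293H PPARg-bla cells; compound treatment 17 h at 37C. Read-out: fluorescence intensity after 1 h room-temperature incubation with LiveBLAzer B/G FRET substrate.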

Row | Structure (SMILES) | Potency | ratio activity, negative = inhibition
6 | CC(=O)OC/C=C(\C)CCC=C(C)C | inactive | 
7 | COc1c2ccoc2cc2oc(=O)ccc12 |  | -2.51%
8 | CO[Si](CCCNCCN)(OC)OC | inactive | 
9 | CCCOCC(C)O (stereo unspecified) | inactive | 
10 | O=Cc1ccc(CO)o1 | inactive | 
11 | OC1CCCCC1 |  | -4.63% [at 81.1 µM]
12 | CC(O)CNCC(C)O (stereo unspecified) | inactive | 
13 | O=[N+]([O-])c1cc(C(F)(F)F)ccc1Cl |  | 11.3% [at 81.1 µM]
14 | CC(C)=CCC/C(C)=C/C=O | inactive | 
15 | CCCCCC(C)=O |  | 12.6% [at 81.1 µM]
16 | CCCN(CCC)C(=O)SCC | inactive | 
17 | O=[N+]([O-])c1ccccc1C(F)(F)F | inactive | 
18 | O=C(O)C1=NN(c2ccc(S(=O)(=O)O)cc2)C(=O)C1 |  | -10.9%
19 | Cc1cc(C)c(O)c(C)c1 | inactive | 
20 | CN=C(NC#N)NCCSCc1nc[nH]c1C |  | 0.187%
21 | COCN(COC)c1nc(N(COC)COC)nc(N(COC)COC)n1 | inactive | 
22 | CCCCC(CC)COC(=O)c1ccc(C(=O)OCC(CC)CCCC)cc1 (stereo unspecified) | inactive | 
23 | OC[C@H]1O[C@@H](Oc2ccc(O)cc2)[C@H](O)[C@@H](O)[C@@H]1O | inactive | 
24 | CC(C)c1ccc(C(C)C)cc1 |  | 4.44%

tested on: not listed separately; assay: qHTS assay to identify small molecule antagonists of the peroxisome proliferator-activated receptor gamma (PPARg) signaling pathway - cell viability counter screen (AID 743194); details: PPARg-bla HEK293H viability, CellTiter-Glo luminescence, 17 h; Potency: co-treated with 50 nM rosiglitazone unless noted; series mostly up to 62.6 µM; activity change, negative = cytotoxicity: at the top concentration; also: nearly all actives have a fitted effect of over 55% in size
In short: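 Viability was measured as CellTiter-Glo luminescence in GeneBLAzer PPARg UAS-bla HEK293H cells. These cells had been exposed 17 h at 37 C to compounds together with rosiglitazone at 50 nM final, with the beta-lactamase readout taken in the same wells.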

Row | Structure (SMILES) | activity change, negative = cytotoxicity | Potency
25 | CCN(CC)CCNC(=O)c1ccc(N)cc1 | 11.5% [at 81.1 µM, co-treated with 50 nM rosiglitazone] | 
26 | CN1Cc2c(N)cccc2C(c2ccccc2)C1 (stereo unspecified) |  | inactive
27 | CC(=O)OC/C=C(\C)CCC=C(C)C | -8.61% | 
28 | OCCOCCOCCOCCOCCO |  | inactive
29 | NCCNCCNCCN |  | inactive
30 | COc1c2ccoc2cc2oc(=O)ccc12 |  | inactive
31 | CO[Si](CCCNCCN)(OC)OC |  | inactive
32 | CCCOCC(C)O (stereo unspecified) |  | inactive
33 | O=Cc1ccc(CO)o1 |  | inactive
34 | COc1ccc2cc3[n+](cc2c1OC)CCc1cc2c(cc1-3)OCO2 |  | inactive
35 | OC1CCCCC1 |  | inactive
36 | Nc1nc(N)c2nc(-c3ccccc3)c(N)nc2n1 |  | inactive
37 | CC(O)CNCC(C)O (stereo unspecified) |  | inactive
38 | O=C(O)Cc1c[nH]c2ccccc12 |  | inactive
39 | O=[N+]([O-])c1cc(C(F)(F)F)ccc1Cl |  | inactive
40 | CC/C(C)=N/O |  | inactive
41 | CC(C)=CCC/C(C)=C/C=O |  | inactive
42 | CCCCCC(C)=O |  | inactive
43 | CCOC(=O)CC(=O)OCC | -4.21% [at 81.1 µM, co-treated with 50 nM rosiglitazone] | 

Row | Structure (SMILES) | activity change, negative = cytotoxicity | Potency
44 | CCCCCCCCCCCCCC(=O)O |  | inactive
45 | C=C(C)CC(C)(C)C |  | inactive
46 | CCCN(CCC)C(=O)SCC | -27.1% [at 81.1 µM, co-treated with 50 nM rosiglitazone] | 
47 | NC1CCCCC1N (stereo unspecified) |  | inactive
48 | O=[N+]([O-])c1ccccc1C(F)(F)F |  | inactive
49 | O=C(O)C1=NN(c2ccc(S(=O)(=O)O)cc2)C(=O)C1 |  | inactive
50 | Cc1cc(C)c(O)c(C)c1 |  | inactive
51 | O=c1n(CCCN2CCN(c3cccc(Cl)c3)CC2)nc2ccccn12 |  | inactive
52 | CN=C(NC#N)NCCSCc1nc[nH]c1C |  | inactive
53 | COCN(COC)c1nc(N(COC)COC)nc(N(COC)COC)n1 |  | inactive
54 | CCCCC(CC)COC(=O)c1ccc(C(=O)OCC(CC)CCCC)cc1 (stereo unspecified) |  | inactive
55 | OC[C@H]1O[C@@H](Oc2ccc(O)cc2)[C@H](O)[C@@H](O)[C@@H]1O |  | inactive
56 | COC(=O)/C=C\C(=O)OC | 3.28% | 
57 | CC(C)c1ccc(C(C)C)cc1 |  | inactive
58 | O=C(NCC1CCCCN1)c1cc(OCC(F)(F)F)ccc1OCC(F)(F)F (stereo unspecified) |  | inactive
59 | CCc1cccc(CC)c1N |  | inactive
60 | Brc1ccc(Oc2ccc(Br)cc2)cc1 |  | inactive
61 | Clc1cccc(Cl)c1NC1=NCCN1 |  | inactive
